CYP2C9 activ: activators of human CYP2C9; activation factor at 5 µM; recombinant CYP2C9, luciferin-H conversion, luminescence; active compounds read high; factor 1 = untreated enzyme, 0 = blocked; hit rate 1.4% among 96,000; P11712;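 active = activation factor of 2 or more for CYP2C9 at a 5 µM dose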;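 note: 0 = sulfaphenazole-blocked wells and 1 = vehicle-only wells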
Target sequence (P11712 whole entry, looked up): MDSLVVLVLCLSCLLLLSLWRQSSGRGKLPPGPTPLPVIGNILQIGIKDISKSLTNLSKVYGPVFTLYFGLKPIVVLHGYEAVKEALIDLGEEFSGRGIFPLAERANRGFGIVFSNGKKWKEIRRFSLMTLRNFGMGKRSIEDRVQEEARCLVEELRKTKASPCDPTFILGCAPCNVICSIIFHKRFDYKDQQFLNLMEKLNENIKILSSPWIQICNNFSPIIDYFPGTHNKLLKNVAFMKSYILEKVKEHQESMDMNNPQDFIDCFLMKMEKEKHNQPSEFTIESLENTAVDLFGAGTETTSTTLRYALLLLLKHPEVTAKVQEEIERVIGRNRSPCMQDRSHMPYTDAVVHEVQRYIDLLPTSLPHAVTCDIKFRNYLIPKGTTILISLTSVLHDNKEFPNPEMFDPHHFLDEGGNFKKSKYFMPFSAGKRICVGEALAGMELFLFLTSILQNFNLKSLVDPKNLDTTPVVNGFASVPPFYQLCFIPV
CYP2C9 inhib: inhibitors of human CYP2C9. P11712. hit rate 20% among 96,000. CYP2C9 Supersomes, luciferin-H conversion, luminescence. inhibition, % at 5 µM;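 active = blocking of liver enzyme CYP2C9 beyond about 50% at 5 µM, limit read from the data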
CYP2C19 inh: inhibitors of human CYP2C19. AID 778. P33261. inhibition, % at 5 µM. CYP2C19 Supersomes, luciferin-H EGE luminescence, 30 min. hit rate 21% among 96,000;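 active = CYP2C19 inhibition above a set limit at 5 µM in the primary screen, cut at about 50% in these data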;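 note: plate controls were negative control wells for no effect and 2.5 mM tranylcypromine positive control for full effect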
sEH activator: activators of human soluble epoxide hydrolase. purified human sEH enzymatic activity, activator screen. activation, % at 2 µM. hit rate 0.04% among 91,000. AID 717; in the data active = activation above about 37%
sEH inhibitor: blocks human soluble epoxide hydrolase activity | recombinant human sEH enzymatic activity assay | inhibition, % at 2 µM | hit rate 0.34% among 91,000; in the data active = inhibition above about 80%
CYP2C19 activ: cytochrome P450 2C19 (human) activation. P33261. recombinant CYP2C19, luciferin-H EGE luminescence; active compounds read high; 0 = fully inhibited enzyme, 1 = untreated enzyme. activation factor at 5 µM. 96,000 tested, under 10 active. AID 1025;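 active = activation factor of at least 2 at 5 µM in the primary screen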;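 note: 0 = wells with 2.5 mM tranylcypromine and 1 = vehicle-only wells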
The depositor's hits bear a star; nt = no result shown; ! = not active in a repeat. Sampled rows, rich in hits. Any-hit rate of the full collection: about 27%.

SMILES	CYP2C9 activ	CYP2C9 inhib	CYP2C19 inh	sEH activator	sEH inhibitor	CYP2C19 activ
Cc1cccc2cc(CN(Cc3ccco3)S(=O)(=O)c3ccc4c(c3)OCCO4)c(=O)[nH]c12	0.4	56*	77*	6	-8	0.2
O=C(Nc1ccccc1)N1CCc2ccccc2C1	nt	nt	nt	-5	4	nt
CCn1nnnc1SCC(=O)c1cccc(OC)c1	0.6	42	76*	-2	6	0.2
COc1ccc(S(=O)(=O)N2CCC(O)(c3ccc(Cl)cc3)CC2)cc1	2.3*	-134	68*	-16	14	0.3
O=C(Nc1ccc(S(=O)(=O)NCCc2ccccc2)cc1)c1ccc(Br)o1	1	4	-11	-25	29	1.1
CCOc1cc(C2C(C(=O)c3ccccc3)=C(C(=O)OC)Nc3nnnn32)ccc1O (stereo not given)	1	-1	-17	13	-12	1.2
Cc1ccccc1OCC(=O)Nc1cccc(NC(=O)c2ccco2)c1	0.8	19	72*	nt	nt	0.3
Clc1ccc(Oc2nc(N3CCOCC3)nc(N3CCOCC3)n2)cc1	1	4	2	6	-4	1
CCCOc1ccccc1NC(=O)c1c(-c2ccccc2)noc1C	1.1	-15	4	12	-12	1
Cc1cc(C)c(S(=O)(=O)N2CCN(CCO)CC2)c(C)c1	2.3*	-129	43	-8	7	0.6
CCCCC(CCC(=O)O)(C(=O)OCC)c1csc(N)n1 (stereo not given)	1	-1	6	-3	3	0.9
CCOC(=O)C1=C(C)NC2=C(C(=O)CCC2)C1c1cc(OC)ccc1OC (stereo not given)	0.1	88*	79*	4	-2	0.2
Cc1c(C(=O)Nc2ccncc2)sc2nc(-c3ccc(F)cc3)cn12	0.3	74*	45	nt	nt	0.6
COc1ccccc1N/C(N)=N/c1nc(CSc2ccc(C)cc2)cc(=O)[nH]1	0.4	61*	61*	5	-8	0.4
Fc1ccc(Cn2nnnc2CN2CCN(C3CCCC3)CC2)cc1	1	0	5	2	2	1
CCN(CC)S(=O)(=O)c1ccc2[nH]cc(C(=O)NCCC3=CCCCC3)c(=O)c2c1	0.1	91*	76*	0	2	0.2
Cc1cccc(-n2c(N)cc(=O)nc2SCC(=O)Nc2nnc(C)s2)c1	1	1	-39	12	-17	1.4
Cc1c(NC(=O)CSc2nc3ccc(Cl)cc3[nH]2)c(=O)n(-c2ccccc2)n1C	0.8	24	3	15	-16	1
COc1ccc(-c2ccnc3nc(Sc4ncc(C(F)(F)F)cc4Cl)nn23)cc1	0.5	52*	30	2	-2	0.7
Cc1ccc(C)c(S(=O)(=O)NCc2ccc(C(=O)NCc3ccco3)cc2)c1	nt	nt	nt	-4	6	nt
Cc1c(NC2=NC3(CCCCC3)Cc3ccccc32)c(=O)n(C)n1-c1ccccc1	nt	nt	nt	10	-12	nt
c1ccc2[nH]c(-c3ccnc4ccccc34)nc2c1	0.5	54*!	29	4	-2	0.7
COc1cc(C2SCC(=O)N2c2nnc(C34CC5CC(CC(C5)C3)C4)s2)cc(OC)c1OC (stereo not given)	0.6	41	-4	-3	6	1
O=C(c1ccc(F)cc1)n1ccc(-c2cnc(-c3ccccc3)s2)n1	1.2	-15	0	1	-2	1
COC(=O)c1ccccc1S(=O)(=O)N1CCC(c2nc3ccccc3o2)CC1	0.2	81*	87*	-5	3	0.1
SMILES	CYP2C9 activ	CYP2C9 inhib	CYP2C19 inh	sEH activator	sEH inhibitor	CYP2C19 activ
O=C(CSc1nc2ccccc2o1)Nc1nc2ccc(Br)cc2s1	0.2	81*	94*	13	-15	0.1
O=C(NCCCn1ccnc1)c1ccccc1NS(=O)(=O)c1ccc(F)c(F)c1	0	100*	99*	2	0	0
COc1ccc(C2CCCN2C(=O)c2cccs2)cc1 (stereo not given)	0.7	27	33	11	-10	0.7
COC(=O)c1nc2n(n1)C(c1cc(OC)ccc1OC)C(C(=O)OC1CCCCC1)=C(C)N2 (stereo not given)	0.3	68*	47	nt	nt	0.5
CCOC(=O)CC(=O)CSc1nc2ccccc2c(=O)n1-c1ccc(C(=O)N2CCOCC2)cc1	0.3	73*	86*	nt	nt	0.1
CC(C)CCNC(=O)C(c1ccncc1)N(Cc1cccs1)C(=O)Cn1nnc(-c2ccc(F)cc2)n1 (stereo not given)	nt	nt	nt	-10	15	nt
c1ccc(CNc2nc3ccccc3n3cnnc23)cc1	0.8	20	28	-14	13	0.7
C=CCSc1nnc(NC(=O)c2ccc(Cl)nc2)s1	0.6	42	26	17	-20	0.7
COc1ccc(CN2C(=O)CCC2(C)C(=O)NCc2cccnc2)c(OC)c1 (stereo not given)	1	3	-6	-27	27	1.1
COc1ccc(NC(=S)NC(NC(=O)C(C)C)C(Cl)(Cl)Cl)c([N+](=O)[O-])c1 (stereo not given)	0.9	9	-9	-9	9	1.1

Screens: PubChem, several laboratories
